# Test results from the supplement of paper PMC8728848.
# About 410 targets per protein were measured; listed, in parts, are those with the strongest signals and a random draw of the rest.
# B1: Mermaid2 (Stilbonema majum) (protein)
# chain: MGSSHHHHHHSSGLVPRGSHMAASGWLRSPQGTVVKLYRRSLSWSKADEFCKDVDGRLVVDRTADMHLFLIKNVLKEKKSRVWVGLRRTAPHSRTWIWSDGTRQNEDDLNTNLWLRDEPNDAAGEEECALFMYSPWEKAWGLNDYLCRGGCRSYQFICEKGIR
# Key:
# Experiment in all cases: glycan array binding signal (z-score within array); higher = stronger binding
# Conditions in all cases: glycan notation: IUPAC condensed, linker removed
# [1] = molecular target: Gal6S(b1-4)GlcNAc6S
# Outline: (§1)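 Glycan array data were curated from 3228 arrays in the Consortium for Functional Glycomics database and kept only where the protein sequence was available. Glycan names were converted to IUPAC-condensed notation, and columns mapping to the same glycan were averaged. The binding signal is a within-array Z-score, averaged across arrays of the same protein sequence at different concentrations or buffers and across linkers. Negative Z-scores can be read as non-binding.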
# [2] = molecular target: GalNAc(b1-4)GlcNAc6S
# Outline: as §1
# [3] = molecular target: GlcNAc(b1-2)Man(a1-3)[GlcNAc(b1-2)Man(a1-6)]Man(b1-4)GlcNAc(b1-4)[Fuc(a1-6)]GlcNAc
# Outline: as §1
# [4] = molecular target: GlcNAc(b1-2)[GlcNAc(b1-6)]Man(a1-6)[GlcNAc(b1-2)Man(a1-3)]Man(b1-4)GlcNAc(b1-4)GlcNAc
# Outline: as §1
# [5] = molecular target: GlcNAc(b1-2)[GlcNAc(b1-6)]Man(a1-6)[GlcNAc(b1-2)Man(a1-3)]Man(b1-4)GlcNAc(b1-4)[Fuc(a1-6)]GlcNAc
# Outline: as §1
# [6] = molecular target: GlcNAc(b1-3)Gal(b1-4)GlcNAc(b1-3)Gal(b1-4)GlcNAc
# Outline: as §1
# [7] = molecular target: GlcNAc(b1-3)Gal(b1-4)GlcNAc(b1-3)Gal(b1-4)GlcNAc(b1-2)[GlcNAc(b1-3)Gal(b1-4)GlcNAc(b1-3)Gal(b1-4)GlcNAc(b1-6)]Man(a1-6)[GlcNAc(b1-3)Gal(b1-4)GlcNAc(b1-3)Gal(b1-4)GlcNAc(b1-2)Man(a1-3)]Man(b1-4)GlcNAc(b1-4)[Fuc(a1-6)]GlcNAc
# Outline: as §1
# [8] = molecular target: GlcNAc(b1-3)Gal(b1-4)GlcNAc(b1-3)Gal(b1-4)GlcNAc(b1-3)Gal(b1-4)GlcNAc(b1-2)Man(a1-3)[GlcNAc(b1-3)Gal(b1-4)GlcNAc(b1-3)Gal(b1-4)GlcNAc(b1-3)Gal(b1-4)GlcNAc(b1-2)Man(a1-6)]Man(b1-4)GlcNAc(b1-4)GlcNAc
# Outline: as §1
# [9] = molecular target: GlcNAc(b1-3)Gal(b1-4)GlcNAc(b1-6)[GlcNAc(b1-3)]Gal(b1-4)GlcNAc
# Outline: as §1
# [10] = molecular target: GlcNAc(b1-4)GlcNAc(b1-4)GlcNAc
# Outline: as §1
# [11] = molecular target: Man(a1-2)Man(a1-6)[Man(a1-3)]Man(a1-6)[Man(a1-2)Man(a1-2)Man(a1-3)]Man(b1-4)GlcNAc(b1-4)GlcNAc
# Outline: as §1
# [12] = molecular target: Man(a1-3)[Man(a1-6)]Man(a1-6)[Man(a1-2)Man(a1-3)]Man(b1-4)GlcNAc(b1-4)GlcNAc
# Outline: as §1
# [13] = molecular target: Man(b1-4)GlcNAc
# Outline: as §1
# [14] = molecular target: Neu5Ac(a2-3)Gal(b1-3)GlcNAc(b1-2)Man
# Outline: as §1
# [15] = molecular target: Neu5Ac(a2-3)Gal(b1-3)[Fuc(a1-4)]GlcNAc
# Outline: as §1
# [16] = molecular target: Neu5Ac(a2-3)Gal(b1-3)[Fuc(a1-4)]GlcNAc(b1-3)Gal(b1-4)[Fuc(a1-3)]GlcNAc
# Outline: as §1
# [17] = molecular target: Neu5Ac(a2-3)Gal(b1-4)GlcNAc(b1-3)Gal
# Outline: as §1
# [18] = molecular target: Neu5Ac(a2-3)Gal(b1-4)GlcNAc(b1-6)[Gal(b1-3)]GalNAc
# Outline: as §1
# [19] = molecular target: Neu5Ac(a2-6)Gal(b1-4)Glc
# Outline: as §1
# [20] = molecular target: Neu5Ac(a2-6)Gal(b1-4)GlcNAc(b1-2)Man(a1-3)[Man(a1-6)]Man(b1-4)GlcNAc(b1-4)GlcNAc
# Outline: as §1
# [21] = molecular target: Neu5Ac(a2-6)Gal(b1-4)GlcNAc(b1-2)Man(a1-6)[Gal(b1-4)GlcNAc(b1-2)Man(a1-3)]Man(b1-4)GlcNAc(b1-4)GlcNAc
# Outline: as §1
# [22] = molecular target: Neu5Ac(a2-6)Gal(b1-4)GlcNAc(b1-3)Gal(b1-4)GlcNAc
# Outline: as §1
# [23] = molecular target: Neu5Ac(a2-6)Gal(b1-4)GlcNAc(b1-3)Gal(b1-4)GlcNAc(b1-3)GalNAc
# Outline: as §1
# [24] = molecular target: Neu5Ac(a2-8)Neu5Ac(a2-3)Gal(b1-3)GalNAc(b1-4)[Neu5Ac(a2-3)]Gal(b1-4)Glc
# Outline: as §1
# [25] = molecular target: Neu5Ac9Ac(a2-3)Gal(b1-4)GlcNAc
# Outline: as §1
# [26] = molecular target: Neu5Gc(a2-3)Gal(b1-3)GlcNAc
# Outline: as §1
# [27] = molecular target: Neu5Gc(a2-3)Gal(b1-4)GlcNAc(b1-3)Gal(b1-4)GlcNAc(b1-2)Man(a1-3)[Neu5Gc(a2-3)Gal(b1-4)GlcNAc(b1-3)Gal(b1-4)GlcNAc(b1-2)Man(a1-6)]Man(b1-4)GlcNAc(b1-4)GlcNAc
# Outline: as §1
# [28] = molecular target: Neu5Gc(a2-3)Gal(b1-4)[Fuc(a1-3)]GlcNAc
# Outline: as §1
binder,measurement,setting,value
B1,glycan array binding signal (z-score),[1],-0.12
same,glycan array binding signal (z-score),[2],4.64
same,glycan array binding signal (z-score),[3],0.316
same,glycan array binding signal (z-score),[4],-0.776
same,glycan array binding signal (z-score),[5],-0.217
same,glycan array binding signal (z-score),[6],-0.357
same,glycan array binding signal (z-score),[7],0.522
same,glycan array binding signal (z-score),[8],-0.346
same,glycan array binding signal (z-score),[9],-0.719
same,glycan array binding signal (z-score),[10],0.454
same,glycan array binding signal (z-score),[11],-0.4
same,glycan array binding signal (z-score),[12],0.111
same,glycan array binding signal (z-score),[13],5.41
same,glycan array binding signal (z-score),[14],-0.619
same,glycan array binding signal (z-score),[15],-0.173
same,glycan array binding signal (z-score),[16],3.06
same,glycan array binding signal (z-score),[17],-0.777
same,glycan array binding signal (z-score),[18],6.1
same,glycan array binding signal (z-score),[19],-0.397
same,glycan array binding signal (z-score),[20],-0.03
same,glycan array binding signal (z-score),[21],-0.551
same,glycan array binding signal (z-score),[22],-0.49
same,glycan array binding signal (z-score),[23],-0.709
same,glycan array binding signal (z-score),[24],-0.435
same,glycan array binding signal (z-score),[25],-0.505
same,glycan array binding signal (z-score),[26],-0.34
same,glycan array binding signal (z-score),[27],-0.883
same,glycan array binding signal (z-score),[28],3.71
